The structures appear in SMILES notation.

From ChEMBL document CHEMBL1961873, “Compounds: GSK PKIS; Assays: Nanosyn kinase panel” (2012) come the findings set out here.

This test relates to Tyrosine-protein kinase ABL1 (Homo sapiens), P00519 [T315I]. The note with it: at 0.1 µM.
The term inhibition denotes the drop in the measured response relative to a control, in per cent. For `CN(C)CCOc1ccc(-c2nc(-c3ccncc3)c(-c3ccc4c(c3)CC/C4=N\O)[nH]2)cc1`, the inhibition turned out to be 8.51%.

On to `CCN1CCC(CC(=O)Nc2n[nH]c3nnc(-c4cccc(F)c4F)cc23)CC1`, for which the inhibition was determined as 2.02%.

Turning to `COc1cccc(-c2c[nH]c3c(N/N=C/c4ccncc4)ncnc23)c1`, the inhibition turned out to be 11.8%.

Regarding `Fc1ccc(-c2nn3ncccc3c2-c2ccnc(Nc3ccc4c(c3)OCCO4)n2)cc1`, the inhibition worked out at 14.1%.

For `COc1cc(Nc2nccc(Nc3ccc4c(C)n[nH]c4c3)n2)cc(OC)c1OC`, the inhibition came to 1.65%.

For `CC(C)COC(=O)c1ccc2c(c1)/C(=C/Nc1ccc(S(N)(=O)=O)cc1)C(=O)N2`, the inhibition came to 5.23%.

For `NS(=O)(=O)c1ccc(N/N=C2\C(=O)Nc3ccc4ncccc4c32)cc1`, the inhibition was found to be 8.91%.

Consider `COc1cc(N2CCN(C(C)C)CC2)ccc1Nc1nc(Nc2ccc(F)cc2C(N)=O)c2cc[nH]c2n1`, for which the inhibition is -0.7%.

On to `CCn1c(-c2nonc2N)nc2c(C#CC(C)(C)O)ncc(OC3CCNCC3)c21`, for which the inhibition was 2.72%.

For the compound `CNC(=O)c1cccc(C#Cc2cncnc2Nc2ccc(OCc3cccc(F)c3)c(Cl)c2)c1`, the inhibition amounted to 1.23%.

`Fc1cccc(COc2ccc(Nc3ncnc4sc(-c5ccco5)cc34)cc2Cl)c1`: the inhibition stood at 1.83%.

Consider `c1ccc(-c2nc3n(c2-c2ccc4c(c2)OCO4)CCC3)nc1`, for which the inhibition turned out to be 0.65%.

Turning to `O=S(=O)(CCNCc1ccc(-c2ccc3ncnc(Nc4ccc(OCc5cccc(F)c5)c(Cl)c4)c3c2)o1)c1ccccc1`, the inhibition came to 2.35%.

Consider `COc1cc(/C=N/Nc2ncnc3[nH]ncc23)ccc1O`, for which the inhibition is 8.14%.

`CS(=O)(=O)CCNCc1coc(-c2ccc3ncnc(Nc4ccc(OCc5ccccc5)cc4)c3c2)c1`: the inhibition was determined as 1.94%.

For `COc1cc2c(cc1Nc1nc(Nc3ccsc3C(N)=O)c3cc[nH]c3n1)N(C(=O)CN(C)C)CCC2(C)C`, the inhibition came out at 3.19%.
